# DRD3 antagonist – antagonists of human D3 dopamine receptor | P35462 | D3R cells, DiscoveRx beta-arrestin luminescence, antagonist mode; active compounds read low | max response, negative = inhibition, % | 2.5% of 360,000 active; in the data active = max response below about -50%; inconclusive = no clear call, values can overlap the other calls; also: % is scaled to controls: 0 for no effect and ±100 for the full control effect
# Target sequence (P35462 whole entry, looked up): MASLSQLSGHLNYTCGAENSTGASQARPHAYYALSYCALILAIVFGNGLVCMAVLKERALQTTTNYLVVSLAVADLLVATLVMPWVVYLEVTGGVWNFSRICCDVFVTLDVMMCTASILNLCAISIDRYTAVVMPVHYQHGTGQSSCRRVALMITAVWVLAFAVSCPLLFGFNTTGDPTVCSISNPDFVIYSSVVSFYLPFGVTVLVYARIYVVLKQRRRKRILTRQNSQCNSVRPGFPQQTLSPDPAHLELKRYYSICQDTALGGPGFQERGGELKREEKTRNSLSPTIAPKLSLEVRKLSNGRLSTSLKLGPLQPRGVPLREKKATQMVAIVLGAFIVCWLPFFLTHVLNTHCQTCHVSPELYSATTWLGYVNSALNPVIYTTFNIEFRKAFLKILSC
#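 Cells plated overnight at 1500 cells/well, then exposed to library compounds with dopamine controls for 90 minutes at 37 degrees C. DiscoveRx reagent added for 30–60 minutes at room temperature; luminescence read, quantitative HTS format.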
# ClpP mod – qHTS Assay for Activators of ClpP; Potency, µM (doses to about 57.5 µM), without a hit: at the highest dose activity change, negative = active; AID 651965, 2013; ATP-dependent Clp protease proteolytic subunit (Bacillus subtilis (strain 168)), P80244; purified B. subtilis ClpP, FRET peptide cleavage, 20 min; 1.9% of 340,000 active; active = well fitted falling curve with a large enough effect; inconclusive = small, poorly fitted or top-dose-only effect; inactive = no such curve, though single readings can be large or run the other way; also: potency is read from the fitted curve at half-maximal effect; the source files actives as falling curves though it sought activators and does not explain the sign; nearly all actives have a fitted effect of over 65% in size
#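 FRET quenching reversal measured ClpP activation: 10 microg/mL B. subtilis ClpP at pH 8 with the FRET-FV decapeptide, read at 430 nm after 320 nm excitation. The 20-min minus 0-min signal was scaled between DMSO/no-enzyme wells and ADEP (5.8 microM final).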
# D3 ag – agonists of human D3 dopamine receptor; D3R DiscoveRx beta-arrestin cells, luminescence, 90 min; max activation, %; 0.58% of 410,000 active; in the data active = max activation above about 30%; also: 0% is about no effect
#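 Cells at 1500/well, incubated overnight, then treated with pinned compounds (dopamine as control) for 90 min at 37 degrees C. DiscoveRx reagent added for 30 - 60 minutes at room temperature; luminescence read.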
# TDP1 cell CPT – growth inhibition of DT40 Tdp1-/-;hTDP1 cells with camptothecin (screen for TDP1 inhibitors) | chicken DT40 Tdp1-/-;hTDP1 cells + 20 nM CPT, ATP luminescence, 48 h | Potency, µM (titrated, usually from 46.2 µM), inactives show top-dose activity change, negative = growth inhibition, most hits filed as inhibitors | 12% of 420,000 active | AID 686979; also: potency is read from the fitted curve at half-maximal effect; % is scaled to controls: 0 for no effect and ±100 for the full control effect; nearly all actives have a fitted effect of over 55% in size
#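 Cell growth measured by CellTiter-Glo luminescence after a minimum 48 h, 37 C compound exposure with 20 nM CPT in Tdp1-knockout DT40 cells stably expressing hTDP1, seeded 400/well; qHTS titration format.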
# DT40 TDP1 no CPT – qHTS for Inhibitors of human tyrosyl-DNA phosphodiesterase 1 (TDP1): qHTS in cells in absence of CPT | DT40 Tdp1-/- hTDP1 cells, no CPT, ATP luminescence, 48 h | 15% of 420,000 active | AID 686978, 2013 | Potency, µM (series often up to 46.2 µM), for the others: at the top dose activity change, negative = growth inhibition, hits mostly inhibitors; also: potency is read from the fitted curve at half-maximal effect; % is scaled to controls: 0 for no effect and ±100 for the full control effect; nearly all actives have a fitted effect of over 55% in size
#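 Compound effects on proliferation are scored in DT40 Tdp1-/-;hTDP1 cells in the absence of CPT. ATP levels (CellTiter-Glo luminescence) are recorded after a ≥48 hr, 37 °C incubation.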
# IL1B secr inh – inflammasome signaling inhibition, IL-1 beta readout | THP-1 LPS/ATP IL-1B secretion, AlphaLISA, 16 h; active compounds read low | activity change, % at 57.5 µM | 4.7% of 360,000 active; in the data active = activity change below about -50%; inconclusive = mostly about -30% to -49%; also: % is scaled to controls: 0 for no effect and ±100 for the full control effect
#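 THP-1 cells pretreated 1 hr with compounds (up to 57.5 uM final), then stimulated with LPS (250 ng/mL final) plus ATP (1.25 mM final); secreted IL-1B measured by AlphaLISA after 16 hr, decreased signal indicating inhibition.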
# Starred values were filed as active, the others as inactive; ? = inconclusive; / = no result given. An excerpt weighted towards active compounds, which were near 21% of everything screened. Unless noted, calls follow the shape of the dose curve; as a rule, active = well fitted inhibition curve with a large enough effect; inconclusive = small, poorly fitted or top-dose-only effect; inactive = flat fitted curve, though single readings scatter.
SMILES,DRD3 antagonist,ClpP mod,D3 ag,TDP1 cell CPT,DT40 TDP1 no CPT,IL1B secr inh
CCCCN1CCc2c([nH]c3ccc(C)cc23)C1=O,11,?,-5,-7%,-21%,?
COc1cccc(NC(=O)CN(C)C(=O)c2ccc(Cl)c(S(=O)(=O)N3CCCCCC3)c2)c1,-7,/,-15,?,15µM*,-19
C/C(=N/NC(=O)CC1N=C(Cc2ccccc2)NNC1=O)c1cccnc1 (configuration not stated),-5,1%,3,-3%,10%,29
COc1ccc(S(=O)(=O)N(C)C)cc1NCC(=O)Nc1ccc(Br)c(C)c1,7,/,4,?,18µM*,2
COc1ccc(-n2cc(CNC3CCC(O)CC3)c(-c3cccc(F)c3)n2)cc1 (configuration not stated),7,/,7,21µM*,21µM*,-28
Cc1cc(=O)n2nc(N3CCCC(C(=O)NCCCN4CCc5ccccc5C4)C3)sc2n1 (configuration not stated),-86*,-2%,-17,8%,-6%,-8
O=C(Nc1ccc(F)cc1)c1ccc(S(=O)(=O)NCC2CCCO2)cc1 (configuration not stated),-7,-1%,5,18µM*,13µM*,?
O=C1C=C(N2CCCCC2)c2ccccc2C1=O,6,0%,5,3.7µM*,6.5µM*,-97*
Cc1ccccc1OCC(O)CN1CCC(C)CC1 (configuration not stated),-60*,/,-12,0%,-2%,-8
Cc1nn(-c2ccccc2)c(N)c1C(c1ccc(C(C)C)cc1)c1c(C)nn(-c2ccccc2)c1N,-24,3%,3,7%,?,?
COc1ccc(NC(=O)CCSc2ccc(C)cc2)cc1S(=O)(=O)Nc1ccccc1Cl,-20,-2%,1,?,13µM*,24
Cc1cc(C)n2ncc(-c3cccc(Br)c3)c2n1,26,/,-4,8%,-3%,17
CNC(=O)OCc1snc(-c2ccccc2)c1COC(=O)NC,14,2%,8,0%,-7%,7
COc1ccc(Oc2ccc(N/C=C3\CCCC3=O)cc2)cc1,0,-1%,-9,?,26µM*,-12
CCCCCCCC(=O)C(C)C(=O)N(C)[C@H](Cc1ccc(OC)cc1)C(=O)N(C)[C@H](C(N)=O)C(C)C (some centres not stated),45,-4%,3,?,23µM*,-7
Cc1nn(-c2ccccc2)c(C)c1/C=N/NC(=O)c1cc(C23CC4CC(CC(C4)C2)C3)[nH]n1,8,-5%,-6,?,?,29
Cc1noc(C)c1S(=O)(=O)N(C)C[C@H]1Oc2c(NC(=O)NC(C)C)cccc2C(=O)N([C@H](C)CO)C[C@@H]1C,?,0%,3,-7%,-10%,-5
C=CCn1c(O)c(N=NC(=S)Nc2ccccc2F)c2cc(S(=O)(=O)N3CCOCC3)ccc21,-19,-2%,17,0.73µM*,0.73µM*,2
O=C(O)CN1C(=O)/C(=C\c2cn(-c3ccccc3)nc2-c2ccccc2)SC1=S,15,/,-15,-27%,-18%,11
NC(=O)NC(Cc1ccccc1)C(=O)NCCCSc1ccccc1 (configuration not stated),-12,/,6,8%,-16%,28
Nc1sc(-c2ccccc2)cc1C(=O)NCCc1ccc(Cl)cc1,-7,-20%,-8,23µM*,16µM*,-18
O=C(C[n+]1ccccc1)N/N=C/c1ccccc1F,1,/,5,-20%,-18%,22
